# According to article PMC4336329 (PLoS ONE, 2015):
# Hit rate of the full screen: of about 310,000 compounds, about 2,200 (0.71%) showed an effect of 50% or more. The effect is printed as a negative number. The list comes from a sample in which strong results are over-represented; it also holds similar structures and randomly drawn compounds.
# Molecular target: human ether-à-go-go-related gene (hERG) potassium channel (human, UniProt Q12809)
# Experiment: primary screen, population patch clamp on CHO cells stably expressing hERG; higher = less effect of the substance
# Experimental: Briefly, Chinese hamster ovary (CHO) cells stably expressing the hERG channel were dislodged from tissue culture flasks and dispensed into PPC plates. […] During the recording, background leak currents were estimated by a 100 ms step to -80 mV from an initial holding potential of -70 mV and subtracted from the subsequent current measurement. The campaign was conducted in two phases using slight differences in recording protocol. In the first phase, the initial voltage pulse used a 100 ms step to -30 mV from a holding potential of -70 mV, a 2 s conditioning step to +25 mV, and a 2 s test step to -30 mV. During the second phase of the screen, the potential during the conditioning step was raised to +45 mV. In both phases of the campaign, a secondary voltage pulse was applied using the same parameters as the second phase initial pulse. The initial and secondary pulses were applied in the absence of compound, and upon application of 1 μM and 10 μM test concentrations. Small molecule effects on hERG current density were quantified by […].
# human ether-à-go-go-related gene (hERG) potassium channel, sequence (Q12809 whole entry, looked up): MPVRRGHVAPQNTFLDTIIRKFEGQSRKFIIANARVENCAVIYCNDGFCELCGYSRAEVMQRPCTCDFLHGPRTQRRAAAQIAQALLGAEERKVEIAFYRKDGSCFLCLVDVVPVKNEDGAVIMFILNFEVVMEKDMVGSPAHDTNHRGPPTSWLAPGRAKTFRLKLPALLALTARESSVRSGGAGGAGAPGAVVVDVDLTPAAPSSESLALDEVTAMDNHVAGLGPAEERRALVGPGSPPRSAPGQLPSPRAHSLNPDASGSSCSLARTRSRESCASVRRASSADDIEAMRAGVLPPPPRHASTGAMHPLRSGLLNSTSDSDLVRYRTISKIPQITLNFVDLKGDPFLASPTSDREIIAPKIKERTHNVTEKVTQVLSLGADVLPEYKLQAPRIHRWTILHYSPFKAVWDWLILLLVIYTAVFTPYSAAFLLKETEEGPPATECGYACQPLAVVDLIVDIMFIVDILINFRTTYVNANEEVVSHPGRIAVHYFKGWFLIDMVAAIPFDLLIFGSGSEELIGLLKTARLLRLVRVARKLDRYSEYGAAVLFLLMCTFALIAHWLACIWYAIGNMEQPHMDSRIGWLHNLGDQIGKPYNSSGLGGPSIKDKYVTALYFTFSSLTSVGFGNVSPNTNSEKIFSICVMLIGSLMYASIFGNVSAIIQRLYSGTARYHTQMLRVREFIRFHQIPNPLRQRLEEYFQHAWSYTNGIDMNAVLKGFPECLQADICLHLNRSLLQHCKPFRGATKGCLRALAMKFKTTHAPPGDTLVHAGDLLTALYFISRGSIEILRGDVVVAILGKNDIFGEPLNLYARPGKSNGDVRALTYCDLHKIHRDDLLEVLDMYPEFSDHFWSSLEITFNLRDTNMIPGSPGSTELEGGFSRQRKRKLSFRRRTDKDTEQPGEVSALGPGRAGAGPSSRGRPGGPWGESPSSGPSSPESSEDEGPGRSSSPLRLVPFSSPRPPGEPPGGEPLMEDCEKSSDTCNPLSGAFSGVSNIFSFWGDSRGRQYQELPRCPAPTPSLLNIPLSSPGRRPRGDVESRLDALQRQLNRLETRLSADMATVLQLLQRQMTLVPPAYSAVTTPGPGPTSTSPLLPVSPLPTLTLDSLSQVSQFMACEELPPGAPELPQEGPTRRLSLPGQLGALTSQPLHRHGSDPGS
row,SMILES,"hERG current change (%, negative = inhibition) at 1uM [%]"
1,CCCNC(=O)C(Cc1ccc(F)cc1)NC(=O)c1ccc(C#N)cc1 (centres unmarked),-17.5
2,Cc1ccc(N2CC(C(=O)N3CCc4ccccc4C3)CC2=O)cc1 (centres unmarked),-17.7
3,Cl.c1ccc(Cn2nnnc2CN2CCCC2)cc1,10.1
4,COCC1OS(=O)(=O)NC(CC(=O)SC(C)(C)C)C1C (centres unmarked),9.98
5,CNC(=S)NNC(=O)c1sc2cc(C(F)(F)F)cnc2c1-c1ccccn1,4.79
6,Cc1nc(-c2nnc(SCC(=O)Nc3cc(Cl)cc(Cl)c3)n2C)cs1,10.6
7,CC(=O)/C(=C\N(C)C)Sc1ccc(C)cc1,27.2
8,N=c1c(C(=O)NCc2ccc(F)cc2)cc2c(=O)n3ccccc3nc2n1Cc1ccco1,-85
9,COC(=O)C(Cc1ccc(OC(=O)c2ccc(C(F)(F)F)cc2)cc1)N1Cc2ccccc2C1=O (centres unmarked),13.8
10,CC(C)c1ccc(/C=C(\NC(=O)c2ccccc2)C(=O)NCCCn2ccnc2)cc1,-63.2
11,CCOC(=O)N(NC(=O)C(O)(CC(C)C)CC(C)C)c1ccccc1,6.37
12,O=C(CN1CCN(S(=O)(=O)N2CCCCCC2)CC1)Nc1ccc(F)cc1,-75.1
13,COc1ccc(-n2cnnc2SCC(=O)N2CCN(S(=O)(=O)c3ccccc3)CC2)cc1,1.1
14,O=c1c2[nH]c3ccc(Cl)cc3c2ncn1CCN1CCCCC1,-43.9
15,CC(=O)c1cccc(NC(=O)/C(=C\c2ccco2)NC(=O)c2ccco2)c1,-50.7
16,Cc1nn(C)c(Cl)c1CN1CCCC(C(=O)Nc2cccc(-n3cccn3)c2)C1 (centres unmarked),-3.6

row,SMILES,"hERG current change (%, negative = inhibition) at 1uM [%]"
1,COc1ccccc1C(=O)Nc1ccnn1C1CCN(C2CCSCC2)CC1,-44.5
2,O=C(CN(Cc1ccc(Br)cc1)S(=O)(=O)c1ccccc1)NCC1CCCO1 (centres unmarked),11.8
3,Cc1cccc(NC(=O)c2c(C)nc3ccccn23)c1,3.98
4,COc1ccc(NC(=O)CN(C)C(=O)c2ccc(NC3CC3)c([N+](=O)[O-])c2)cc1,-68.6
5,COc1ccc(-c2ccnc3nc(N4CCN(c5ccccc5)CC4)nn23)cc1,14.9
6,CCCCCCCCCCCCOC1OC(CO)C(O)C(O)C1NC(C)=O (centres unmarked),4.7
7,Cc1cc(C)c(S(=O)(=O)NCC2CCC(C(=O)NCCCN3CCC(C)CC3)CC2)c(C)c1 (centres unmarked),-52.9
8,O=C(Nc1c(F)c(F)c(F)c(F)c1F)C1CCCCC1,5.93
9,CCn1ccnc1CNC(=O)CC1C(=O)NCCN1Cc1ccc(F)cc1Cl (centres unmarked),13.5
10,O=C(NCCCn1ccnc1)/C(=C/c1ccccc1)NC(=O)c1ccccc1,-47.6
11,OCC1(CCc2ccccc2)CCCN(C/C=C/c2ccccc2)C1 (centres unmarked),-53.6
12,NC(=O)Nc1ccccc1C(=O)NCCc1ccccc1,9.22
13,O=c1c2cc(NC(=S)NCCCN3CCC(Cc4ccccc4)CC3)ccc2nc2n1CCCCC2,-57.1
14,Cc1cccc(NS(=O)(=O)c2cccs2)c1,10.7
15,CN(C)S(=O)(=O)Oc1ccsc1C(=O)Nc1ccccc1Cl,5.7
